Screening data from PubChem BioAssay.
Hits are enriched below; roughly 11% of the tested compounds scored in any of these assays.
PNC assembly inh = High Content Assay for Compounds that inhibit the Assembly of the Perinucleolar Compartment; PC3M PTB-GFP, PNC prevalence imaging, 16 h; hits give low values; 140,000 tested, 3.1% active; activity change (PNC), negative = inhibition, % at 10 µM; AID 2417, 2010;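 active = readout at or below -70, meaning at least 70% loss of cells showing the perinucleolar compartment, a nuclear body marking cancer cells; inconclusive = readout between -30 and a set limit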
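Read-out is percentage of cells bearing a perinucleolar compartment, from automated 20x imaging of fixed, Hoechst-stained PC3M PTB-GFP cells. Cells were seeded 4 h, then exposed 16 h to compound (23 nl of library stock) in duplicate plates.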
HPGD block = qHTS Assay for Inhibitors of HPGD (15-Hydroxyprostaglandin Dehydrogenase); 15-hydroxyprostaglandin dehydrogenase [NAD(+)] (Homo sapiens), P15428; purified HPGD, NADH fluorescence kinetic, PGE2 substrate; Potency, µM, most hits filed as inhibitors; 150,000 tested, 4.3% active
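NADH formation kinetics: reaction with 30 uM PGE2 and 1 mM NAD+ (final), 20 nM enzyme, Tris-HCl pH 8 with Tween 20, after 15 min compound preincubation at room temperature. Fluorescence change, last versus first of five reads.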
ALDH1A1 block = qHTS Assay for Inhibitors of Aldehyde Dehydrogenase 1 (ALDH1A1); Aldehyde dehydrogenase 1A1 (Homo sapiens), P00352; Purified ALDH1A1, NADH fluorescence, propionaldehyde substrate; Potency, µM (highest dose often 75.3 µM), actives largely listed as inhibitors; 220,000 tested, 7.3% active; AID 1030, 2008
Target sequence (P00352 whole entry, looked up): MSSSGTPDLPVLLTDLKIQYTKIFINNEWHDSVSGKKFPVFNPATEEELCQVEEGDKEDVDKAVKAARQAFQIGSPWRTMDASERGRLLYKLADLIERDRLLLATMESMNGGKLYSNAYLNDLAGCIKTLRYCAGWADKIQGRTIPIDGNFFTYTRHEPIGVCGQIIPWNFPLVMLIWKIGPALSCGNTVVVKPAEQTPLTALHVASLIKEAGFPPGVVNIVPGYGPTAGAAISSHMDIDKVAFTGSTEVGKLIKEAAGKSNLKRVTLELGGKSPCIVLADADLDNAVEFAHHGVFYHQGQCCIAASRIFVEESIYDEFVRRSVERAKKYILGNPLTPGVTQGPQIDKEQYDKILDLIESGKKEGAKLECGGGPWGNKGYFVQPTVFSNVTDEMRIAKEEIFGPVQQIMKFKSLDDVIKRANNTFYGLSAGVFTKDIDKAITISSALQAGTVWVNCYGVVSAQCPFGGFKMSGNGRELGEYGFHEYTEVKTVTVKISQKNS
A number is an active result; - = inactive; ? = inconclusive; . = not tested or not shown; [ ] = remark or other dose. Unless noted, calls follow the shape of the dose curve; as a rule, active = well fitted inhibition curve with a large enough effect (not every such curve was filed as active); inconclusive = small, poorly fitted or top-dose-only effect, or another doubt; inactive = no such curve, though single readings can be large or run the other way.

SMILES | PNC assembly inh | HPGD block | ALDH1A1 block
O=C(COc1ccc([N+](=O)[O-])cc1)N(Cc1ccccc1)Cc1ccccc1 | - | - | 14.1µM
O=[N+]([O-])c1ccccc1S(=O)(=O)N1CCN(CC2CC=CCC2)CC1 (centres undefined) | . | . | 14µM
CCCCCCn1c(SCC(=O)OC)nc2c1c(=O)[nH]c(=O)n2C | - | 7.94µM | 3.55µM
CCOC(=O)C1=NOC(COc2ccccc2C=O)C1 (centres undefined) | . | . | -
Cc1ccc2[nH]c3c(c2c1)CN(C(=O)CN1CCN(Cc2ccc4c(c2)OCO4)CC1)CC3 | - | - | ?
S=C(Nc1ccc2nsnc2c1)N1CCCC1 | . | . | 25µM
CC1=NN(c2ccc(C)cc2C)C(=O)C1C(c1ccccc1)C1C(=O)N(c2ccc(C)cc2C)N=C1C (centres undefined) | - | ? | ?
CCN(CC)S(=O)(=O)c1ccc(C(=O)NCc2ccc(C)cc2)cc1 | - | - | 10µM
CCN(CC)c1ccc(NC(=O)COC(=O)c2cccs2)cc1 | - | - | -
O=C(O)C1CC(=O)N(c2ccc(OCc3ccccc3Cl)cc2)C1 (centres undefined) | - | - | -
Cc1ccc(C(C2C(=O)CC(C)(C)CC2=O)C2C(=O)CC(C)(C)CC2=O)s1 | - | 2.82µM | 7.08µM
CO[C@H]1COC(=O)[C@H]2CCCN2C(=O)C/C=C\[C@@H](C)[C@H](OC)COC(=O)[C@@H](OCc2ccccc2)/C=C\[C@@H]1C | . | . | -[13.5 µM]
CCNC(=O)CSc1nc2ccccc2c(=O)n1-c1cc(OC)ccc1OC | - | - | -
CCCc1cc(=O)[nH]c(SCC(=O)N(C)C2CCS(=O)(=O)C2)n1 (centres undefined) | ? | - | -
NCCCc1ccc2oc3ccccc3c2c1 | . | - | -[13.5 µM]
CCN1CCCc2cc(CN(CCN3CCOCC3)C(=S)Nc3cccc(C)c3)ccc21 | . | . | 7.94µM
O=C(CN(Cc1ccco1)C(=O)CNS(=O)(=O)c1ccc(F)cc1)NCCc1ccccc1 | - | - | -
O=C(/C=C/c1ccc(Br)o1)NCCCN1CCOCC1 | . | . | 2µM
N=C1/C(=C/c2cccn2Cc2ccc(Cl)cc2)C(=O)N=C2SC=CN12 | ? | ? | -
CC(=O)N(c1ccccc1)c1ccc([N+](=O)[O-])cc1[N+](=O)[O-] | - | - | -
CC(C)NC(=O)c1ccccc1NC(=O)CCc1ccccc1 | - | - | -
CC(C)C[C@@H](CC(=O)N[C@@H](CCCN)CC(=O)N[C@@H]1CCCC[C@H]1C(=O)N[C@H](CC(=O)N[C@@H](CCC(=O)O)CC(=O)O)Cc1ccccc1)NC(=O)[C@@H]1CNCC[C@H]1N | . | - | -
CCn1c(SCC(=O)Nc2cc(C)on2)nnc1-c1ccco1 | - | - | ?
CN(C)S(=O)(=O)c1cccc(-c2nn(-c3ccccc3)cc2/C=C2\SC(=S)NC2=O)c1 | - | 16µM | -
O=C1[C@H]2[C@H]3[C@H](O)[C@H](O)C/C(=N/OC[C@@H](O)COCc4ccco4)[C@H]3CC[C@@H]2C(=O)N1Cc1ccc2c(c1)OCO2 | . | . | -[13.5 µM]
SMILES | PNC assembly inh | HPGD block | ALDH1A1 block
CCCn1c(O)c(N=NC(=O)c2cccnc2)c2cc(Br)ccc21 | . | . | 1.1µM
COc1ccc(N2C(=O)C3CCCN3C2=O)cc1 (centres undefined) | - | - | -
S=c1[nH]ncn1NCc1ccc(Cl)cc1Cl | . | . | 1.41µM
N#CC1=C(N)NC(=S)C(C(N)=O)C1c1ccc([N+](=O)[O-])cc1 (centres undefined) | . | . | -
O=C(NCc1ccco1)/C(=C/c1ccco1)NC(=O)c1ccc(Br)o1 | - | - | ?
O=C(CSc1nnc(-c2ccccc2)o1)NC1CCS(=O)(=O)C1 (centres undefined) | ? | . | -
O=C(Nc1ccc(F)cc1)Nc1ccc(N2CCCC2)c(S(=O)(=O)Nc2ccccc2Cl)c1 | - | - | ?
O=C(NCc1cccnc1)C(=O)N/N=C/c1ccccc1[N+](=O)[O-] | . | . | -
Cc1ccccc1C(C(=O)NC1CCCCC1)N(C(=O)CNC(=O)c1ccco1)c1cccnc1 (centres undefined) | . | . | -
COC(=O)c1c(NC(=O)CCCC(=O)O)sc2c1CCC2 | ? | - | ?
COC(=O)N1CCC2(CCN(C(=O)NC(C)C)CC2)CC1 | . | - | -
COC(=O)c1sccc1NC(=S)N1CCC(C)CC1 | - | - | 20µM
CC(=O)n1cc(C(C[N+](=O)[O-])SCCN)c2ccccc21 (centres undefined) | - | 25µM | -
Cc1ccc(OCCNC(=O)C2CC(=O)N(c3ccc(C)cc3)C2)cc1 (centres undefined) | - | - | ?
CCCC1CCC(=C(C#N)C(N)=O)CC1 (centres undefined) | - | - | -
O=C(NN=C1CCCC1)NC1CCCCC1 | -118 | - | -
Cc1nnc(SCC(=O)NNC(=O)C(C)C)[nH]c1=O | - | - | -
Cc1c(-c2ccccc2)sc(N)c1C(=O)N1CCOCC1 | ? | 8.9µM | 13µM
Cc1cc(C(=O)COC(=O)c2n[nH]c3ccccc23)c(C)n1CC1CCCO1 (centres undefined) | ? | 28.2µM | -
N#CC1=C(SCC(=O)Nc2cccc3cccnc23)NC(=O)C(C#N)C12CCCCC2 (centres undefined) | - | - | 8.91µM
CC1(C)CC(=O)C=C(NC2=CC3OC(c4ccccc4)OCC3OC2=O)C1 (centres undefined) | - | - | -
NC(=S)N=Nc1c(O)n(CCCl)c2ccc(Cl)cc12 | . | . | -
COc1ccc(-c2noc(CSc3nc(N)c(-c4ccccc4)c(=O)[nH]3)n2)cc1OC | ? | 15.8µM | ?
O=C(Nc1ccccc1)N1CC[C@@]2(CCCN(C(=O)c3cnccn3)C2)C1 | . | - | -
CC(=O)Nc1ccccc1-c1nc2ccccc2nc1OCC(=O)c1ccc(Cl)cc1 | ? | - | -
SMILES | PNC assembly inh | HPGD block | ALDH1A1 block
O=C(COc1ccccc1)NN1C(=O)CSC1=S | . | . | -
CCCCNC(=S)N1CCn2cccc2C1c1ccccc1 (centres undefined) | . | . | -
COc1ccc(N2C(=O)CC(Sc3nnnn3-c3ccc(F)cc3)C2=O)cc1 (centres undefined) | . | . | 2.5µM
CCOC(=O)CNC(=O)CSc1nc2cccnc2n1C | - | - | -
NC/C=C\C(=O)O | . | - | -
C[C@@H](C(=O)O)c1ccc(N2Cc3ccccc3C2=O)cc1 | . | - | -
CCOC(=O)C1CCCN(C(=O)c2cnn3c(C(F)F)cc(-c4ccc(C)cc4)nc23)C1 (centres undefined) | -106.5 | ? | ?
COc1ccccc1NC(=O)Cn1c(=O)n2nc(C)nc2c2ccccc21 | ? | - | 20µM
CCCCc1nc(SCC(=O)Nc2ccc(S(N)(=O)=O)cc2)n[nH]1 | - | - | -
CC(=O)N1CCN(c2ccc(NC(=O)C(C)Oc3ccc(Cl)cc3Cl)cc2)CC1 (centres undefined) | ? | 20µM | ?
CS(=O)(=O)N1CCCC(C(=O)NCc2ccc(F)cc2)C1 (centres undefined) | - | - | -
O=C(c1cccc(F)c1)N1CCC2(CCCN(Cc3cc(C(F)(F)F)cc(C(F)(F)F)c3)C2)CC1 | . | - | -
Cc1nn(CC(=O)c2ccccc2)c(=O)c2nn(-c3ccccc3F)c(C)c12 | - | - | ?
COc1ccc(N2CCN(c3nc(Cl)nc(Nc4ccc(F)cc4)n3)CC2)cc1 | - | - | -
CCN(CC)c1cnn(C/C(=N\OC)c2ccc(Cl)cc2)c(=O)c1Br | - | - | -
C[C@H]1[C@H](O)[C@@H](C)C=CC=CC=CC=CC=CC=CC=C[C@H](O[C@@H]2O[C@@H](C)[C@H](O)[C@@H](N)[C@@H]2O)C[C@@H]2O[C@](O)(C[C@@H](O)C[C@@H](O)[C@@H](O)CC[C@@H](O)C[C@@H](O)CC(=O)O[C@H]1C)C[C@H](O)[C@H]2C(=O)O | . | - | -[13.5 µM]
COc1ccccc1/C=C\C=N\n1c(C2CCCCC2)n[nH]c1=S | - | 14µM | ?
O=C1C(Nc2ccccc2)=C(NS(=O)(=O)c2ccccc2)C(=O)c2ccccc21 | ? | - | -
Cc1ccc(-c2noc(CN3CCCCC3)n2)cc1 | - | - | -
CCOc1ccc(CCNC(=O)CN2CCN(Cc3ccccc3C)C2=O)cc1OCC | - | - | -
CCOc1ccc(-c2cc(CCCC(=O)NCCCOC)no2)cc1 | - | - | -
CCOC(=O)N1CCN(C(=O)c2ccc(CN(c3ccccc3)S(C)(=O)=O)cc2)CC1 | - | - | -
CCCCNC(=O)c1onc(CSc2ccc(OC)cc2)c1C(=O)O | ? | - | -
COC(=O)c1c(NC(=O)c2ccco2)sc(C(=O)N2CCCC2)c1C | - | 17.8µM | 14.1µM
